The full data set covers some 8,800 targets. This sample favours those with a hit. About 0.5% of all pairs of compound and target were hits.
What was measured:
Experiment in all cases: log2 fold change, soluble protein after heating vs DMSO (PISA); higher = thermal stabilisation; K562 lysate, 10 uM; active = over 0.2 and 3.5 SD of the protein, either way, in both replicates (recomputed)
[1] = compound: C1=CC=C(C=C1)[C@H](COC2=CC3=C(C=C2)NC(=O)N3)NC(=O)C4=CC=CN(C4=O)CC5=CC(=C(C=C5)F)F
Method in brief: (§1)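 K562 pellets were dounce-homogenised in PBS pH 7.4 with 1 mM MgCl2, and the crude extract at 1 mg/mL protein was treated with 10 μM compound for 30 min. Aliquots were heated for 3 min across 48°C-58°C, pooled, and brought to 0.5% NP-40 at 4°C; soluble protein was the supernatant after 21,000xg for 90 min. Soluble protein was quantified by TMTpro 16plex LC-MS/MS with channel sums equalised, and reported as log2 fold change in thermal stability against DMSO controls, with values from duplicates.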

[2] = compound: CC1=C(SC2=C1C(=N[C@H](C3=NN=C(N32)C)CC(=O)N)C4=CC=C(C=C4)Cl)C
Method in brief: as §1

[3] = compound: CC1=C2C(=CC=C1)N=C(N(C2=O)C3=CC=CC=C3C)CN4C=NC5=C(N=CN=C54)N
Method in brief: as §1

[4] = compound: Cc1sc2c(c1C)C(c1ccc(Cl)cc1)=N[C@@H](CC(=O)OC(C)(C)C)c1nnc(C)n1-2
Method in brief: as §1

[5] = compound: c1ccc([C@@H]2C[C@H]2NC2CCNCC2)cc1
Method in brief: as §1

Measured: log2 fold change

PIGO (UniProt Q8TEQ8)
inactive: [1] -0.098 | [2] -0.058 | [3] -0.014 | [4] -0.023 | [5] 0.039

PRIM2 (UniProt P49643)
inactive: [1] 0.004 | [2] 0.026 | [3] 0.016 | [4] 0.009 | [5] 0.028

PPFIA2 (UniProt O75334)
inactive: [1] 0.022 | [2] 0.041 | [3] 0.003 | [4] -0.016 | [5] -0.132

POLA1 (UniProt P09884)
Sequence of UniProt P09884 (P09884 whole entry, looked up): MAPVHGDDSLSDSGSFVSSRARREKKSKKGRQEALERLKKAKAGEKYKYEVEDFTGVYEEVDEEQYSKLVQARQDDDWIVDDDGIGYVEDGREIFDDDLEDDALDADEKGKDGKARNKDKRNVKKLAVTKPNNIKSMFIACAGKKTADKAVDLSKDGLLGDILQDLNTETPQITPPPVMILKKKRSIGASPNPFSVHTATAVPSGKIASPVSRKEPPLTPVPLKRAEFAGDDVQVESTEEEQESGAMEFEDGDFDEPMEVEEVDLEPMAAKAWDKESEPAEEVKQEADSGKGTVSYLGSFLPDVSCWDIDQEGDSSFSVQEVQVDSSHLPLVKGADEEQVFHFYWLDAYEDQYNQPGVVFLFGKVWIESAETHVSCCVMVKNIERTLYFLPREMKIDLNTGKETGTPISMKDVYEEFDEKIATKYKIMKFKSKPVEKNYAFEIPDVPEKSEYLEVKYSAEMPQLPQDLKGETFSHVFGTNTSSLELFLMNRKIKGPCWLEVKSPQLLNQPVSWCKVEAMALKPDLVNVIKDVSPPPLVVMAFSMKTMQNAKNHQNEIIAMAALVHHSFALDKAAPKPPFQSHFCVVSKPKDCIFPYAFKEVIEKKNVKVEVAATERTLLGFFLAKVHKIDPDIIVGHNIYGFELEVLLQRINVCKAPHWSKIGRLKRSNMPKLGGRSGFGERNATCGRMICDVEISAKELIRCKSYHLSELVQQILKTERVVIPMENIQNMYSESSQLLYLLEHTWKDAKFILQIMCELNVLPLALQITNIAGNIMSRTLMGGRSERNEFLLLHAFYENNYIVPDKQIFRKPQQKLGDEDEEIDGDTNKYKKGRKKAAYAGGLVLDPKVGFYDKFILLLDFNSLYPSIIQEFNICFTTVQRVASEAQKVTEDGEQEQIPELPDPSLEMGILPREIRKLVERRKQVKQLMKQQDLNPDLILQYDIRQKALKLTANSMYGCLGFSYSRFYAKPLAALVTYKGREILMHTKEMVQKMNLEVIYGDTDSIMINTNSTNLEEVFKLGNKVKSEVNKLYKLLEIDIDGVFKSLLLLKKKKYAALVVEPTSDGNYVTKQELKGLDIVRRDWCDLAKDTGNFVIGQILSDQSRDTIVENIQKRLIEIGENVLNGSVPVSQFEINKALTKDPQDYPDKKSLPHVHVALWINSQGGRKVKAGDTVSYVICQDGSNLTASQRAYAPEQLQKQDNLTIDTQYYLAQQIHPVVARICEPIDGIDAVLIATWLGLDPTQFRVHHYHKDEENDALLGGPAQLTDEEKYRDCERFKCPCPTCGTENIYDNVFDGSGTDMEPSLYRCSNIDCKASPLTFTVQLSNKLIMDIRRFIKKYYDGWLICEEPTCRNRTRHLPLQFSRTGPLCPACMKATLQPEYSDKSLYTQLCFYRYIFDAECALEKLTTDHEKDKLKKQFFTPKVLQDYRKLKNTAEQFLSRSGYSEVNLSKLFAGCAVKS
inactive: [1] 0.006 | [2] 0.01 | [3] 0.037 | [4] -0.002 | [5] 0.002

PRKACA (UniProt P17612)
inactive: [1] 0.029 | [2] 0.019 | [3] 0.008 | [4] -0.013 | [5] -0.245

PPP1R14C (UniProt Q8TAE6)
Sequence of UniProt Q8TAE6 (Q8TAE6 whole entry, looked up): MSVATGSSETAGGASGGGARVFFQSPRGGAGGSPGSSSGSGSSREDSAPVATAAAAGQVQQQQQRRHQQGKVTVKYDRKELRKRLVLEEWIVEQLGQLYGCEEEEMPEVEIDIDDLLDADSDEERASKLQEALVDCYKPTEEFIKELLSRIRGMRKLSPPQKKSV
inactive: [1] -0.019 | [2] 0.024 | [3] 0.051 | [4] -0.078 | [5] -0.147

PRPF6 (UniProt O94906)
inactive: [1] -0.006 | [2] 0.015 | [3] -0.012 | [4] -0.01 | [5] 0.04

PXMP4 (UniProt Q9Y6I8)
inactive: [1] -0.096 | [2] -0.022 | [3] -0.026 | [4] -0.191 | [5] 0.041

PPCDC (UniProt Q96CD2)
Sequence of UniProt Q96CD2 (Q96CD2 whole entry, looked up): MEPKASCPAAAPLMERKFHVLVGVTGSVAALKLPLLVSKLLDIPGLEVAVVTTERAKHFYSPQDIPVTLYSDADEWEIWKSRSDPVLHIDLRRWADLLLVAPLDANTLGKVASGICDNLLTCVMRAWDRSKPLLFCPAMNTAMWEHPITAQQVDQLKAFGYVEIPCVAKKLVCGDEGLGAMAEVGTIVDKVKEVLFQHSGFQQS
inactive: [1] -0.02 | [2] 0.034 | [3] -0.054 | [4] -0.074 | [5] -0.191

PTPN23 (UniProt Q9H3S7)
inactive: [1] -0.033 | [2] 0.011 | [3] 0.007 | [4] 0.024 | [5] 0

PDE4DIP isoform 4 (UniProt Q5VU43)
inactive: [1] -0.102 | [2] 0.154 | [3] 0.018 | [4] -0.016 | [5] -0.015

PRKAR2A (UniProt P13861)
inactive: [1] 0.009 | [2] 0.012 | [3] 0.038 | [4] -0.011 | [5] 0.027

PPT2 isoform 3 (UniProt Q9UMR5)
inactive: [1] 0.01 | [2] -0.03 | [3] -0.046 | [4] -0.048 | [5] -0.08

PDCD6IP (UniProt Q8WUM4)
Sequence of UniProt Q8WUM4 (Q8WUM4 whole entry, looked up): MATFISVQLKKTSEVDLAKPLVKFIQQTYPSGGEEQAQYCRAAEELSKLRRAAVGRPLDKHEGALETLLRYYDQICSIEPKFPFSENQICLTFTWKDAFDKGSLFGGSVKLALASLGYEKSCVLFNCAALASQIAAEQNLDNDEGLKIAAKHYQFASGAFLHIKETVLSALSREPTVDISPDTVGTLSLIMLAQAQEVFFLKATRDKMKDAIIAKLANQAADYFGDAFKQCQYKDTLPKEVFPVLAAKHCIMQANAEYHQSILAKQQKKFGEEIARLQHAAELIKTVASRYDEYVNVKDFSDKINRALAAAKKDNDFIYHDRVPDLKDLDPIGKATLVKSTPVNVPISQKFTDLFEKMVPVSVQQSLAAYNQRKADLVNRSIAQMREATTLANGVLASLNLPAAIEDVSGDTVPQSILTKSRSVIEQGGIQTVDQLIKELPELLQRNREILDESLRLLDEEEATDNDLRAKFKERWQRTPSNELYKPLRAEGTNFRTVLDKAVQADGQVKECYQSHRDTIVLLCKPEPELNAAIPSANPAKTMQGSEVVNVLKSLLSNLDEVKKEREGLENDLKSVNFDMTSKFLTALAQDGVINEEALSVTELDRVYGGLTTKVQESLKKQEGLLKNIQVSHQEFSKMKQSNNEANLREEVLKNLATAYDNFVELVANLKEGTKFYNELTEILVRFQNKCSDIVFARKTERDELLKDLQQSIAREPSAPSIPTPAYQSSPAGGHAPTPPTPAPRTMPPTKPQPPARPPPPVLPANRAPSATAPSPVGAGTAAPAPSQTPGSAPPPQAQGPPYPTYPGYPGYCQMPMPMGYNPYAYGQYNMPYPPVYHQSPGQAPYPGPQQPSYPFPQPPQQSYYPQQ
inactive: [1] -0.077 | [2] 0.086 | [3] 0.037 | [4] 0.043 | [5] 0.085

PTS (UniProt Q03393)
active: [2] -0.274
inactive: [1] -0.024 | [3] 0.032 | [4] -0.093 | [5] 0.022

PGRMC1 (UniProt O00264)
inactive: [1] 0.073 | [2] -0.038 | [3] 0.008 | [4] -0.031 | [5] -0.039

PPP2R5C isoform 4 (UniProt Q13362)
inactive: [1] -0.057 | [2] 0.003 | [3] 0.021 | [4] -0.103 | [5] 0.021

PCBP3 (UniProt P57721)
inactive: [1] -0.028 | [2] 0.014 | [3] -0.026 | [4] 0.021 | [5] 0

PMS1 (UniProt P54277)
inactive: [1] -0.011 | [2] -0.056 | [3] 0 | [4] -0.06 | [5] -0.006

PFKFB3 isoform 4 (UniProt Q16875)
inactive: [1] -0.04 | [2] 0.047 | [3] 0.057 | [4] 0.018 | [5] 0.041

PCIF1 (UniProt Q9H4Z3)
inactive: [1] -0.015 | [2] -0.013 | [3] 0.026 | [4] 0.066 | [5] -0.111

PHACTR4 isoform 2 (UniProt Q8IZ21)
inactive: [1] 0.03 | [2] 0 | [3] 0.014 | [4] 0.028 | [5] 0.264

PLXNB2 (UniProt O15031)
inactive: [1] -0.034 | [2] 0.037 | [3] 0.014 | [4] 0.004 | [5] -0.024

PITRM1 isoform 2 (UniProt Q5JRX3)
inactive: [1] 0.158 | [2] -0.193 | [3] 0.005 | [4] 0.04 | [5] 0.01

PTK2 (UniProt Q05397)
inactive: [1] 0.006 | [2] -0.027 | [3] -0.003 | [4] 0.023 | [5] -0.131

PRKCSH isoform 2 (UniProt P14314)
Sequence of UniProt P14314 (P14314 whole entry, looked up): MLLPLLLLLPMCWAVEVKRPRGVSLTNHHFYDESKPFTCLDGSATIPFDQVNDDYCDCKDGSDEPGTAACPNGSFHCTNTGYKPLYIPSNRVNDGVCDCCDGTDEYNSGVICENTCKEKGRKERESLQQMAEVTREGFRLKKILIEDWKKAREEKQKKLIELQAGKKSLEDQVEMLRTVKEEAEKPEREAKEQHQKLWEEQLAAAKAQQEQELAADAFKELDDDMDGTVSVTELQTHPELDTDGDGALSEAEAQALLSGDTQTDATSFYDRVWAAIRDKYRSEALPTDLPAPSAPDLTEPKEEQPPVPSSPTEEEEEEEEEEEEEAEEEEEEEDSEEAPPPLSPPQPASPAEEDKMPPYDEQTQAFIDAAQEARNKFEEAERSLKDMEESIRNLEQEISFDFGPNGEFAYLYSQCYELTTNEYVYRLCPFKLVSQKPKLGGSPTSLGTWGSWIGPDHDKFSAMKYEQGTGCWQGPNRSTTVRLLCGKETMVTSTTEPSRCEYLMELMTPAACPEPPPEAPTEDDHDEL
inactive: [1] 0.084 | [2] -0.09 | [3] -0.067 | [4] -0.128 | [5] -0.33

PTK2B (UniProt Q14289)
Sequence of UniProt Q14289 (Q14289 whole entry, looked up): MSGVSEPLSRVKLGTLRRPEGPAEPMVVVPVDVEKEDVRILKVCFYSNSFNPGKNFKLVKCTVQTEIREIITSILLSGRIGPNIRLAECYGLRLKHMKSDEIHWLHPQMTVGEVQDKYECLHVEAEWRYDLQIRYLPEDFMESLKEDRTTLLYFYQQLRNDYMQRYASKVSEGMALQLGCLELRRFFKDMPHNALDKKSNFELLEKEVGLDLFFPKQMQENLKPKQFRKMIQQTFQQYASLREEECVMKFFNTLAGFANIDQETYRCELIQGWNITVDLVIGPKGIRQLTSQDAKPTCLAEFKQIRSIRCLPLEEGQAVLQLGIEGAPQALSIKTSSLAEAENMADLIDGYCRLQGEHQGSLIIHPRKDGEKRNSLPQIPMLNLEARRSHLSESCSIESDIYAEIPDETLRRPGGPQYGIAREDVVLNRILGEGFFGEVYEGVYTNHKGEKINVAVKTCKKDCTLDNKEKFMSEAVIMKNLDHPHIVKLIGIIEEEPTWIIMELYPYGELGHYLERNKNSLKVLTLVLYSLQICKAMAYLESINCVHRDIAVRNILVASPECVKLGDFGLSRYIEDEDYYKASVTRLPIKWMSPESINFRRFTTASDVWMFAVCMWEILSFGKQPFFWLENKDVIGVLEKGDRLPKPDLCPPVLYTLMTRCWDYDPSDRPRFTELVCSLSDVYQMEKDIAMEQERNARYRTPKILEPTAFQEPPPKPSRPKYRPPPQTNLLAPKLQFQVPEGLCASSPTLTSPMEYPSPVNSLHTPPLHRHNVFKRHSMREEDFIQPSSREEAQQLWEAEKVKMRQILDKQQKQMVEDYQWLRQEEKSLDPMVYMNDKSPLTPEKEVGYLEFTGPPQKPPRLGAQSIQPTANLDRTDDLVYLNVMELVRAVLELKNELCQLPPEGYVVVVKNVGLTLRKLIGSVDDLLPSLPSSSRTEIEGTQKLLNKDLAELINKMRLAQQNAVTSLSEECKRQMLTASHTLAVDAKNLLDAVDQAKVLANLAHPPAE
inactive: [1] -0.056 | [2] -0.012 | [3] -0.036 | [4] -0.009 | [5] -0.034

POLR3E (UniProt Q9NVU0)
inactive: [1] -0.031 | [2] -0.003 | [3] -0.001 | [4] -0.002 | [5] -0.012

PCYT1B (UniProt Q9Y5K3)
inactive: [1] -0.006 | [2] 0.033 | [3] -0.01 | [4] -0.03 | [5] -0.073

PRC1 (UniProt O43663)
inactive: [1] 0.089 | [2] 0.037 | [3] 0.026 | [4] 0.03 | [5] 0.043

POLR2B (UniProt P30876)
inactive: [1] -0.021 | [2] 0.024 | [3] 0.019 | [4] 0.021 | [5] 0.013

PEF1 (UniProt Q9UBV8)
inactive: [1] 0.016 | [2] -0.039 | [3] 0.055 | [4] 0.048 | [5] -0.031

PI4K2B (UniProt Q8TCG2)
inactive: [1] -0.033 | [2] 0.048 | [3] 0.074 | [4] 0.068 | [5] 0.077

PDAP1 (UniProt Q13442)
inactive: [1] 0.004 | [2] 0.042 | [3] 0.008 | [4] 0.084 | [5] -0.112

PDCD4 (UniProt Q53EL6)
inactive: [1] -0.026 | [2] 0.005 | [3] -0.007 | [4] 0.002 | [5] 0.001

PDE2A (UniProt O00408)
inactive: [1] 0.012 | [2] 0.067 | [3] 0.163 | [4] 0.039 | [5] 0

POLR2M (UniProt P0CAP2)
inactive: [1] 0.026 | [2] -0.005 | [3] 0.025 | [4] 0.024 | [5] 0.005

PPP4R2 (UniProt Q9NY27)
inactive: [1] 0.019 | [2] 0.025 | [3] -0.001 | [4] -0.026 | [5] -0.009

PTGS1 isoform 6 (UniProt P23219)
inactive: [1] -0.007 | [2] -0.035 | [3] 0.077 | [4] -0.026 | [5] -0.11

PPP2R5C isoform 2 (UniProt Q13362)
inactive: [1] -0.016 | [2] 0.224 | [3] 0.004 | [4] -0.136 | [5] 0.026

PRAME (UniProt P78395)
inactive: [1] -0.009 | [2] 0.014 | [3] 0.014 | [4] -0.008 | [5] 0.026

POLR2M (UniProt Q6EEV4)
inactive: [1] 0.01 | [2] 0.042 | [3] -0.084 | [4] 0.132 | [5] 0.012

PPP2CA (UniProt P67775)
inactive: [1] -0.108 | [2] 0.037 | [3] 0.037 | [4] 0.092 | [5] -0.092

PGLS (UniProt O95336)
inactive: [1] -0.063 | [2] -0.06 | [3] 0.094 | [4] -0.04 | [5] 0.095

POLD3 (UniProt Q15054)
inactive: [1] -0.004 | [2] 0.002 | [3] 0.019 | [4] 0 | [5] 0.034

PPME1 isoform 4 (UniProt Q9Y570)
inactive: [1] -0.004 | [2] 0.013 | [3] -0.019 | [4] 0.021 | [5] 0.007

PKN1 isoform 2 (UniProt Q16512)
inactive: [1] -0.003 | [2] 0.017 | [3] 0.023 | [4] 0.029 | [5] 0.022

PKP3 isoform 2 (UniProt Q9Y446)
Sequence of UniProt Q9Y446 (Q9Y446 whole entry, looked up): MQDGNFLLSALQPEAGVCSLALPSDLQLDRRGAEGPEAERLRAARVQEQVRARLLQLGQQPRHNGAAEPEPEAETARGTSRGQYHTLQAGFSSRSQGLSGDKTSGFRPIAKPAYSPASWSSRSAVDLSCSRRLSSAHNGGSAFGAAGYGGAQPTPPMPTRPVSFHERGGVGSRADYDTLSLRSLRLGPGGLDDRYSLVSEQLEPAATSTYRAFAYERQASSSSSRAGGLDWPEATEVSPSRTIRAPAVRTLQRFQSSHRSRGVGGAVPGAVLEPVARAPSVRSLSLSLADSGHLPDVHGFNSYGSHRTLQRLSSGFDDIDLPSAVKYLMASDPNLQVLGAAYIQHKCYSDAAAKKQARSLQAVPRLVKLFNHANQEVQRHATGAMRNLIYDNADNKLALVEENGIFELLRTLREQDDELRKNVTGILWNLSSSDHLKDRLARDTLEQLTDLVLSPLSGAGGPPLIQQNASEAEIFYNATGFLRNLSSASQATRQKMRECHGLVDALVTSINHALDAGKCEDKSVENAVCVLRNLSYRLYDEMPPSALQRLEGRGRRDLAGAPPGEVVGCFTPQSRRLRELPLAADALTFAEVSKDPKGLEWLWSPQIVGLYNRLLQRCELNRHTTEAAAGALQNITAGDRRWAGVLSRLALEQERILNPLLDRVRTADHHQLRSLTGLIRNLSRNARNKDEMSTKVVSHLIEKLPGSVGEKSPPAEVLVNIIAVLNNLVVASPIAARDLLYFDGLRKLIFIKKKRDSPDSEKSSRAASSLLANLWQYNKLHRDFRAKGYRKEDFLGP
inactive: [1] -0.049 | [2] 0.014 | [3] 0.002 | [4] 0.062 | [5] -0.004

POLB (UniProt P06746)
inactive: [1] -0.02 | [2] -0.005 | [3] 0.028 | [4] 0.041 | [5] 0.021

PFKFB4 (UniProt Q16877)
inactive: [1] -0.066 | [2] 0.023 | [3] 0.059 | [4] -0.053 | [5] -0.007

PIP4P2 (UniProt Q8N4L2)
inactive: [1] 0.03 | [2] -0.068 | [3] -0.012 | [4] 0.012 | [5] -0.106

PDS5A (UniProt Q29RF7)
inactive: [1] -0.049 | [2] -0.031 | [3] 0.017 | [4] -0.011 | [5] 0.019
